ERK EGF inh – qHTS Assay for Inhibitors of the ERK Signaling Pathway using a Homogeneous Screening Assay; Stimulation with EGF; Potency, µM (highest dose often 11.5 µM), inactives show at the top dose activity change, negative = inhibition, hits mostly inhibitors; 130,000 tested, 0.41% active; HEK293-V1b, EGF-stimulated phospho-ERK AlphaScreen; AID 1454, 2008; active means well fitted inhibition curve with a large enough effect;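 further: plate controls were stimulated vehicle wells for no effect and unstimulated vehicle basal for full effect; nearly all actives have a fitted effect of over 55% in size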
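HEK293 cells stably expressing V1b receptor, serum-reduced (1% FBS) overnight, pretreated 30 min with compound, then stimulated 5 min with 25 nM EGF; phospho-ERK detected by AlphaScreen SureFire. AC50 from Hill fits, normalized to DMSO and EGF.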
Starred values were filed as active, the others as inactive; [ ] = dose if it differs, or a comment. Many of the other results were omitted from the sample, so hits are more common in it than they were. Potency means the concentration at half of the fitted maximal effect.

SMILES | ERK EGF inh
Cc1ccc(N2CCOCC2)c2c1C(=O)c1ccccc1C2=O | 17%
C=CCSc1nnc(CC(OC)OC)n1-c1ccccc1 | 11%
CCOC(=O)/C(C#N)=C/C=C1\C=Cc2ccccc2N1CC | 16µM*
COc1ccc(C(=O)N(O)c2ccccc2)cc1 | -7%
O=C(c1ccc(CSc2nc3ccncc3[nH]2)cc1)N1CCCCCC1 | -6%[57.5 µM]
CN(/N=C/c1ccc([N+](=O)[O-])o1)c1ccccc1 | 25µM*
Cc1[nH]c2ccccc2c1N=Nc1ccc(F)cc1 | 2%
CN1C2CCC1CC(NC(=O)c1nn(C)c3ccccc13)C2 (stereo not drawn) | 7%
CCCCC/C=C\C/C=C\C/C=C\CCCCC(=O)NC(C)C(=O)O (stereo not drawn) | -1%
N#C/C(=N\Nc1ccccc1[N+](=O)[O-])C(=N)N1CCCCC1 | 6%
C=CCC(O)c1ccccc1 (stereo not drawn) | -8%
CC(C)C[C@@H](CC(=O)N[C@@H](CCC(=O)O)CC(=O)O)NC(=O)[C@@H]1CNCC[C@H]1NC(=O)C[C@@H](NC(=O)C[C@H](CO)NC(=O)[C@@H]1CCCC[C@H]1N)C(C)C | -22%
O=C1c2ccccc2C(=O)c2c([N+](=O)[O-])ccc(O)c21 | -14%[57.5 µM]
O=C(Nc1ccc(N2CCN(c3ncccc3C(F)(F)F)CC2)nc1)c1cccs1 | 14µM*
O=C(N/N=C/c1ccc([N+](=O)[O-])o1)C(O)c1ccccc1 (stereo not drawn) | 1%[57.5 µM]
COc1ccc2c(c1)O[C@H](c1ccc3c(c1)OCO3)[C@@H](OC(=O)NCc1ccco1)C2=O | -8%
Cc1nnc(SCC(=O)N/N=C/c2ccc(-c3ccc(C)c(Cl)c3)o2)s1 | 2%
CC1(C)CC(=O)C=C(NCCc2c[nH]c3ccccc23)C1 | -1%[57.5 µM]
Cc1ccc(C2=Nc3ccccc3SC(c3cccc([N+](=O)[O-])c3)C2)cc1 (stereo not drawn) | -4%[57.5 µM]
C=C(C[C@]1(C(=O)OC)CC2(CC=C(C)C)C(=O)C(C(=O)CC(C)C)=C(O)C(CC=C(C)C)(C1)C2=O)C(=O)OC (stereo partly drawn) | -15%
COc1ccc2nccc(C(N)=O)c2c1 | -1%[57.5 µM]
COc1ccc(Nc2nc(-c3ccc4c(c3)NC(=O)CO4)cs2)cc1 | 20µM*
COc1cc(/C=N/Nc2nc(-c3ccc(S(=O)(=O)N(C)C)cc3)cs2)ccc1O | 8.9µM*
CS(=O)(=O)Oc1ccc2c(c1)O/C(=C\C=C\c1ccccc1)C2=O | 7.9µM*
CC1(C)SC2C(NC(=O)C(C(=O)O)c3ccccc3)C(=O)N2C1C(=O)O (stereo not drawn) | 2%
SMILES | ERK EGF inh
CCC(C)C1NC(=O)C(CCNCS(=O)(=O)O)NC(=O)C(NC(=O)C(CCNCS(=O)(=O)O)NC(=O)C(NC(=O)C(CCNCS(=O)(=O)O)NC(=O)CCCCC(C)C)C(C)O)CCNC(=O)C(C(C)O)NC(=O)C(CCNCS(=O)(=O)O)NC(=O)C(CCNCS(=O)(=O)O)NC(=O)C(C(C)CC)NC1=O (stereo not drawn) | 2%
CCCC(CCC)=NNc1ccc(S(=O)(=O)Nc2ccccc2OC)cc1[N+](=O)[O-] | 14µM*
NC(=S)N=Nc1c(O)[nH]c2ccccc12 | 7%
O=C(O)/C=C/c1cn(-c2ccccc2)nc1-c1ccc(-c2ccc([N+](=O)[O-])cc2)o1 | 13%[57.5 µM]
COc1ccc(OCC(Cn2cnc3ccccc32)OC(C)=O)cc1 (stereo not drawn) | -3%
COC(=O)[C@@]1(Cc2ccc(OC)cc2)[C@H]2c3cc(C(=O)N(C)C)n(Cc4ccc(C)o4)c3C[C@H]2CN1C(=O)c1ccccc1 | -2%
COc1ccc2c(c1)C(=O)[C@@H](OC(=O)N[C@H]1CCCc3ccccc31)[C@H](c1ccc(OC)c(Br)c1)O2 | 1%
COC(C[C@H]1O[C@H]1[C@H](O)COCc1ccccc1)OC | 2%[57.5 µM]
COc1ncc2nc(-c3ccc(Cl)cc3)c(=O)n(CCc3ccccc3)c2n1 | 6%
CCC1=NN2C(=N)/C(=C\c3cccn3-c3ccc(Cl)cc3)C(=O)N=C2S1 | -4%
O=C(O)c1ccc2cc(-c3ccc(O)c(C45CC6CC(CC(C6)C4)C5)c3)ccc2c1 | 25µM*
O=C(NC(=S)Nc1ccc(CN2CCOCC2)cc1)c1ccc(-c2ccc(Cl)cc2)o1 | -1%[57.5 µM]
CC(=O)c1cccc(NC(=O)Nc2csc3c2CCCC3)c1 | 25µM*
COc1ccc(Cn2c(=O)[nH]c3cc(C(=O)NC4CCCC4)ccc3c2=O)cc1 | -13%
N#Cc1cccnc1Nc1cccc(Cl)c1 | -19%
CCOC(=O)/C(C#N)=C(C)/C=C1\Sc2ccccc2N1CC | 3%
O=S(=O)(c1ccccc1)N1CCC[C@@]2(CCN(c3ncccn3)C2)C1 | 4%
CCOc1ccc(-c2csc(/C(C#N)=C\c3ccc(O)c([N+](=O)[O-])c3)n2)cc1 | 13µM*
CC12C=C(/C=C/CCc3ccco3)C(C)(C1)[C@H](CCc1ccco1)CC2=O (stereo partly drawn) | -3%
CCOc1ccc(NC(=S)NN(C)C(=S)Nc2ccc(OCC)cc2)cc1 | -8%
COc1ccccc1NS(=O)(=O)c1ccc(OC)c([N+](=O)[O-])c1 | 1%
CCO[C@@H]1OC(C(=O)NCc2nc3ccccc3[nH]2)=C[C@H](c2ccc(C(F)(F)F)cc2)[C@H]1CCCO | -12%[57.5 µM]
COC(=O)[C@@]1(C)CCC[C@@]2(C)c3ccc(O)c(C(C)C)c3CCC21 (stereo partly drawn) | 22µM*
COc1ccc(NC(=O)CNC(=O)c2ccc([N+](=O)[O-])cc2)cc1 | 5%
COCCN(CCOC)c1nc(C)nc2c1nc(-c1ccccc1)n2CCN1CCOCC1 | 1%
CO[C@@H](CCO)C[C@H]1O[C@H](C(=O)OC(C)C)CC[C@@H]1C | -1%
N#CC(C#N)=C(Nc1ccccc1)c1ccccc1 | -2%

Assay outcomes as filed in PubChem.
